Bioassay records: PubChem BioAssay, several laboratories
SENP7 inh: inhibitors of human SENP7 protease; Q9BQF6; recombinant SENP7, Z-RLRGG-aminoluciferin luminescence, 40 min; inhibition, % at 5 µM; 1.5% of 330,000 active; AID 434973;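 active = inhibition above about 50% at the single test dose, limit read from the data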;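 note: plate controls were DMSO with enzyme for no effect and no enzyme buffer wells for full effect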
SENP8 block-1: blocks human SENP8 cleavage of Nedd8 substrate; Q96LD8; inhibition, % at 20 µM; recombinant SENP8, Nedd8 substrate fluorescence; 0.64% of 360,000 active; in the data active = inhibition mostly above about 40%, no sharp cut-off; inactive = mostly below about 27%
AHR act: human AHR activation; activation, % at 5 µM; 2.5% of 320,000 active; AHR-responsive luciferase reporter cells, luminescence; P35869; in the data active = activation above about 47%;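 note: 0% = vehicle wells and 100% = reference agonist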
SENP8 block-2: SENP8 protease inhibition; inhibition, % at 10 µM; purified SENP8, Z-RLRGG-aminoluciferin cleavage, luminescence; 1.2% of 330,000 active; Q96LD8; AID 2540; in the data active = inhibition above about 50%
EBI2 block: antagonists of human EBI2 receptor | 0.81% of 360,000 active | P32249 | EBI2 beta-arrestin recruitment, luminescence, 7a,25-OHC stimulated | AID 651636 | inhibition, % at 5 µM; in the data active = inhibition above about 38%;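 note: enzyme fragment complementation signal reports receptor beta-arrestin coupling in cells; 0% = agonist plus DMSO wells and 100% = wells without agonist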
SENP6 inh: blocks the human protease SENP6. Q9GZR1. 1.8% of 330,000 active. Recombinant SENP6 catalytic domain, aminoluciferin luminescence. inhibition, % at 10 µM;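 active = inhibition above about 50% at the single tested dose, limit read from the data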;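 note: plate controls were DMSO wells with enzyme for no effect and DMSO wells lacking enzyme for full effect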
Target sequence (Q9GZR1 628-1112 limits assumed): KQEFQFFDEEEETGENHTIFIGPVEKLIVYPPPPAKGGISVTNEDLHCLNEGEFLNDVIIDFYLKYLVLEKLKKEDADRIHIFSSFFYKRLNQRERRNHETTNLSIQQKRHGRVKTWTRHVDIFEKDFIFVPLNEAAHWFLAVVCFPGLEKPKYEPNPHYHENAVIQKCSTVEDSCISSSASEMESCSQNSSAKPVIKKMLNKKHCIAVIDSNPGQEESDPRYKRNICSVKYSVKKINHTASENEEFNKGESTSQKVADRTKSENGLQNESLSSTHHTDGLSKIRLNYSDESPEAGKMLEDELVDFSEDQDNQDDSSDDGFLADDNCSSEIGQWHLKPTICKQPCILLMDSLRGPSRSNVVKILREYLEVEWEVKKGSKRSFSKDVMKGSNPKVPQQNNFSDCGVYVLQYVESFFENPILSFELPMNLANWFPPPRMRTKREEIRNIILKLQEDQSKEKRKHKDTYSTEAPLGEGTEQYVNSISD
SENP8 conf: human SENP8 inhibition, confirmed. shares compounds with SENP7 inh. Recombinant SENP8, Z-RLRGG-aminoluciferin luminescence, 60 min. inhibition, % at 12.5 µM. 40% of 6,200 active;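 active = mean inhibition across replicates above about 50%, limit read from the data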
SENP6 conf: human SENP6 inhibition, confirmed; shares compounds with SENP7 inh; recombinant SENP6, Z-RLRGG-aminoluciferin luminescence; inhibition, % at 12.5 µM; 58% of 6,200 active; AID 488915
SENP7 confirm: confirmation of human SENP7 protease inhibitors; shares compounds with SENP7 inh; recombinant SENP7, Z-RLRGG-aminoluciferin luminescence, 40 min; inhibition, % at 12.5 µM; 69% of 6,200 active
Casp3 select: inhibits human caspase-3 in SENP selectivity test | shares compounds with SENP7 inh | purified caspase-3, Z-DEVD-aminoluciferin luminescence, 60 min | inhibition, % at 12.5 µM | AID 488918 | 60% of 6,200 active;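 active = mean inhibition above about 50%, limit read from the data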;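 note: plate controls were enzyme with DMSO for no effect and wells without caspase-3 for full effect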
Luc interf: luminescence interference (SENP counter-screen); inhibition, % at 12.5 µM; Pre-incubated SENP8/Z-RLRGG-aminoluciferin, luciferase luminescence interference; 39% of 6,200 active; shares compounds with SENP7 inh; AID 488919;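 active = mean inhibition above about 50% when retested at one dose, limit read from the data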;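 note: plate controls were DMSO wells with completed reaction for no effect and substrate without enzyme for full effect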
Numbers without * were called inactive. Compounds with a hit are over-represented: about 5% of the library has one in this group of screens.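 Rule for the calls, unless noted: active = mean inhibition above about 50% in the one-dose retest (limit read from the data); inactive = the rest.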

Screening Cc1cc(C)cc(NC(=S)Nc2cccc3cnccc23)c1 returned SENP7 inh 37, SENP8 block-1 -122, SENP8 block-2 81*, EBI2 block 17, SENP6 inh 81*, SENP8 conf 6, SENP6 conf 19, SENP7 confirm 4, Casp3 select -3 and Luc interf -3.
`Cc1cccc(N/C=C/C(=O)c2cccs2)c1C` gave SENP7 inh 94*, SENP8 block-1 -22, AHR act 59*, SENP8 block-2 95*, EBI2 block 5, SENP6 inh 95*, SENP8 conf 11, SENP6 conf 99*, SENP7 confirm 102*, Casp3 select 95* and Luc interf 95*.
For O=C(O)c1ccc(/C=N/N2CCN(c3ccccc3)CC2)cc1 the results were SENP7 inh 72*, SENP8 block-1 17, SENP8 block-2 62*, EBI2 block 3, SENP6 inh 62*, SENP8 conf 7, SENP6 conf 12, SENP7 confirm 16, Casp3 select 6 and Luc interf 8.
COc1ccc(/C=N/N2CCN(c3ccccc3)CC2)cc1Br was read as SENP7 inh 58*, SENP8 block-1 8, AHR act -6, SENP8 block-2 15, EBI2 block 14, SENP6 inh 33, SENP8 conf -15, SENP6 conf -7, SENP7 confirm -3, Casp3 select 6 and Luc interf -6.
For O=S(=O)(/N=C(/Nc1cccc2ccccc12)c1ccccc1)c1cccs1 the results were SENP7 inh -5, SENP8 block-1 28, AHR act 23, SENP8 block-2 -5, EBI2 block 3 and SENP6 inh 0.
For O=[N+]([O-])c1ccc2nc(-c3ccc(Cl)cc3)[nH]c2c1 the results were SENP7 inh 63*, SENP8 block-1 -385, AHR act 20, SENP8 block-2 54*, EBI2 block 11, SENP6 inh 75*, SENP8 conf 68*, SENP6 conf 72*, SENP7 confirm 87*, Casp3 select 50* and Luc interf 49.
Cc1ccc(O)c(CNc2cccc3cccnc23)c1 was read as SENP7 inh 65*, SENP8 block-1 -8, AHR act 10, SENP8 block-2 84*, EBI2 block -3, SENP6 inh -4, SENP8 conf -2, SENP6 conf 21, SENP7 confirm 16, Casp3 select 5 and Luc interf 4.
O=C(COc1ccc(Cl)cc1)Nc1cccc(-c2ccc(N3CCOCC3)nn2)c1 was read as SENP7 inh 68*, SENP8 block-1 -6, AHR act 0, SENP8 block-2 12, EBI2 block 15, SENP6 inh 54*, SENP8 conf 12, SENP6 conf 20, SENP7 confirm 23, Casp3 select 14 and Luc interf 0.
`COc1ccc(/C=C/C(=O)Nc2ccccc2C(=O)O)cc1` gave SENP7 inh 96*, SENP8 block-1 -4, AHR act 0, SENP8 block-2 93*, EBI2 block -3, SENP6 inh 95*, SENP8 conf 97*, SENP6 conf 97*, SENP7 confirm 100*, Casp3 select 96* and Luc interf 96*.
Screening Cc1ccnc(Nc2nc(-c3ccc(O)cc3O)cs2)c1 returned SENP7 inh 2, SENP8 block-1 8, AHR act 46, SENP8 block-2 -5, EBI2 block -8 and SENP6 inh 10.
For COc1ccc(C(CC(=O)O)N2C(=O)CCC2=O)cc1 (stereo unspecified) the results were SENP7 inh 3, SENP8 block-1 18, AHR act 9, SENP8 block-2 -1, EBI2 block -4 and SENP6 inh 1.
For COc1cc(C(=O)Nc2cccc(-c3cn4cccnc4n3)c2)cc(OC)c1OC the results were SENP7 inh -12, SENP8 block-1 -407, AHR act 5, SENP8 block-2 5, EBI2 block -2 and SENP6 inh -6.
`COc1cc([N+](=O)[O-])cc(/C=N/NC(=O)C(C)Nc2cccc3ccccc23)c1O` (stereo unspecified) gave SENP7 inh 12, SENP8 block-1 -66, AHR act 21, SENP8 block-2 46, EBI2 block 56*, SENP6 inh 68*, SENP8 conf -4, SENP6 conf -1, SENP7 confirm -6, Casp3 select 4 and Luc interf 4.
For O=C(Nc1ccc2c(c1)OCCO2)c1ccccc1F the results were SENP7 inh 78*, SENP8 block-1 10, AHR act -1, SENP8 block-2 58*, EBI2 block 0, SENP6 inh 76*, SENP8 conf 69*, SENP6 conf 68*, SENP7 confirm 92*, Casp3 select 90* and Luc interf 81*.
`CNc1nc(Oc2cccc(NC(C)=O)c2)c2sccc2n1` gave SENP8 block-1 -285 and EBI2 block -1.
Screening Cc1ccc2oc(-c3ccc(NC(=O)c4cccnc4)cc3)nc2c1 returned SENP7 inh -2, SENP8 block-1 -57, AHR act -4, SENP8 block-2 -25, EBI2 block 20 and SENP6 inh -14.
`Cc1ccc(Nc2nc(N)c3ccccc3n2)cc1Cl` gave SENP7 inh 98*, SENP8 block-1 -289, AHR act 17, SENP8 block-2 97*, EBI2 block -13, SENP6 inh 97*, SENP8 conf 99*, SENP6 conf 100*, SENP7 confirm 103*, Casp3 select 93* and Luc interf 85*.
Screening CCc1c(-c2ccc(Br)cc2)ncn1Cc1cccc(-c2ccccc2)c1 returned SENP8 block-1 11 and EBI2 block 1.
COC(=O)Nc1nc2c(C)cccc2s1 was read as SENP7 inh 8, SENP8 block-1 10, AHR act 23, SENP8 block-2 -6, EBI2 block -13 and SENP6 inh -3.
